High-throughput results deposited in PubChem by National Center for Advancing Translational Sciences (NCATS).
Only a selection was taken, and hits are over-represented in it overall.
TDP1 cell CPT = DT40-hTDP1 cell growth loss with CPT. chicken DT40 Tdp1-/-;hTDP1 cells + 20 nM CPT, ATP luminescence, 48 h. 420,000 tested, 12% active. AID 686979. Potency, µM (highest dose often 46.2 µM), for the others: at the highest dose activity change, negative = growth inhibition, usual class: inhibitors; note: potency is the fitted concentration of half-maximal effect; nearly all actives have a fitted effect of over 55% in size
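Chicken DT40 Tdp1-/- cells complemented with human TDP1, 400 cells/well, exposed to compounds plus 20 nM camptothecin for at least 48 h at 37 C; viability read as ATP content by CellTiter-Glo luminescence.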
HT1080 IDH1KD tx = kills HT-1080 cells with IDH1 knockdown | HT-1080 IDH1 knockdown viability, ATP luminescence, 48 h | Potency, µM (highest dose often 46.1 µM), inactives show at the top dose activity, negative = toxicity, most hits filed as cytotoxic | 360,000 tested, 2% active | AID 686971;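 note: potency is the fitted concentration of half-maximal effect; 0% = DMSO wells and -100% = cell-free medium wells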
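IDH1KD HT-1080 cells, 750/well, RPMI + 5% FBS; compound pinned after 2 h settling; 48 h, 37 °C; CellTiter-Glo luminescence; % activity normalised to DMSO and no-cell wells; curves fitted, classed by r2 and efficacy.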
HT1080NT lethal = kills 2HG-producing HT-1080-NT fibrosarcoma cells; AID 686970; 360,000 tested, 1.6% active; HT-1080-NT fibrosarcoma viability, CellTiter-Glo ATP luminescence, 48 h; Potency, µM (highest dose often 46.1 µM), inactives show top-dose activity, negative = less viability, usual class: cytotoxic;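 note: NT is the 2HG producing partner of a matched IDH1 knockdown line; potency is the fitted concentration of half-maximal effect; 0% = DMSO-treated cells and -100% = media-only wells without cells; nearly all actives have a fitted effect of over 55% in size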
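Viability by CellTiter-Glo luminescence after 48 h compound exposure at 37C of HT-1080-NT cells (750/well, RPMI, 5% FBS). % activity scaled between DMSO wells and medium-only wells, then curve-fitted and categorized by curve class.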
DT40 TDP1 no CPT = qHTS for Inhibitors of human tyrosyl-DNA phosphodiesterase 1 (TDP1): qHTS in cells in absence of CPT. DT40 Tdp1-/- hTDP1 cells, no CPT, ATP luminescence, 48 h. 420,000 tested, 15% active. Potency, µM (doses to about 46.2 µM), without a hit: at the highest dose activity change, negative = growth inhibition, usual class: inhibitors; note: potency is the fitted concentration of half-maximal effect; nearly all actives have a fitted effect of over 55% in size
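Compound effects on proliferation are scored in DT40 Tdp1-/-;hTDP1 cells in the absence of CPT. ATP levels (CellTiter-Glo luminescence) are recorded after a ≥48 hr, 37 °C incubation.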
IL-1B inflam inh = inflammasome signaling inhibition, IL-1 beta readout. 360,000 tested, 4.7% active. THP-1 LPS/ATP IL-1B secretion, AlphaLISA, 16 h; hits give low values. activity change, % at 57.5 µM; in the data active = activity change below about -50%; inconclusive = mostly about -30% to -49%
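THP-1 cells pretreated 1 hr with compounds (up to 57.5 uM final), then stimulated with LPS (250 ng/mL final) plus ATP (1.25 mM final); secreted IL-1B measured by AlphaLISA after 16 hr, decreased signal indicating inhibition.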
ALOX12 inh = ALOX12 (human) lipoxygenase inhibition. 580,000 tested, 1.1% active. Potency, µM (highest dose often 108 µM), inactives show at the highest dose activity change, negative = inhibition, actives largely listed as inhibitors. P18054. AID 1671190. purified 12hLO, xylenol orange hydroperoxide absorbance; note: potency is the fitted concentration of half-maximal effect
Target sequence (P18054 whole entry, looked up): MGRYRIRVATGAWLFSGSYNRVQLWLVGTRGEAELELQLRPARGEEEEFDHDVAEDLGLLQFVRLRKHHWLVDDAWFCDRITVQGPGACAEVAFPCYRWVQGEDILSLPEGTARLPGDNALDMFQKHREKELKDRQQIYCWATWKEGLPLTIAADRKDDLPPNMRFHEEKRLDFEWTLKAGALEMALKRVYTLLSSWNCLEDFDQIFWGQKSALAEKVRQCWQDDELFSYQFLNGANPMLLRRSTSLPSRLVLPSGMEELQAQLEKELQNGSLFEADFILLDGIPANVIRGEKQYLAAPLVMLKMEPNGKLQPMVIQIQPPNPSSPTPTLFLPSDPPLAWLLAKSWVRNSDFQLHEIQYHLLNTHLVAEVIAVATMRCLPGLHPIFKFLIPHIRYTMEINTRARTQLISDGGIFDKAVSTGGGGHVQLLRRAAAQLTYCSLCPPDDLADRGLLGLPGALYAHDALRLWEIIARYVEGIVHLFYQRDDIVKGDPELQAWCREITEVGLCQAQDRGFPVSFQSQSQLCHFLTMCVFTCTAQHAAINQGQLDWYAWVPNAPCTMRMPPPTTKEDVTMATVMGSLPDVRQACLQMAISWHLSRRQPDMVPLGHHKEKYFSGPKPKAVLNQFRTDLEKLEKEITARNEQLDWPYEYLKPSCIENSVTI
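Purified human 12hLO at 150 nM in 25 mM Hepes, 0.01% Triton X-100, pH 7.0, preincubated 15 min at room temperature with compound. Reaction started with 40 uM arachidonic acid, 30 min at room temperature. Hydroperoxide measured by Fe-xylenol orange, 573/405 nm absorbance ratio.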
An asterisk follows results filed as active; ? = inconclusive; nt = not tested or not shown; [ ] = remark or other dose. Unless noted, calls come from the whole dose curve; as a rule, active = well fitted curve in the direction sought with a large enough effect; inconclusive = small, poorly fitted or top-dose-only effect, or another doubt; inactive = no such curve, though single readings can be large; an effect the other way counts as inactive or inconclusive. Unless noted, % is set by controls: 0 for no effect and ±100 for the full control effect.

SMILES	TDP1 cell CPT	HT1080 IDH1KD tx	HT1080NT lethal	DT40 TDP1 no CPT	IL-1B inflam inh	ALOX12 inh
CCc1ccccc1N(C(=O)c1snc(C(N)=O)c1N)C(C(=O)NCC1CCCO1)c1c[nH]c2ccccc12 (stereo unspecified)	?	?	?	21µM*	-24	-5%
Cc1ccc(N2CCN(C(C(=O)O)c3c[nH]c4ccc(OCc5ccccc5)cc34)CC2)c(C)c1 (stereo unspecified)	nt	nt	nt	nt	nt	-6%
C#CCN(C[C@H]1[C@H](OC(=O)NC2CC2)[C@H](OC(=O)NC2CC2)C[C@@H](C(=O)OC)[C@H]1C(=O)OC)S(=O)(=O)c1ccc(C)cc1	-28%	4%	13%	?	-25	4%
CC1=C(C(=O)N(C(C)C)C(C)C)CC(CC(=O)NCc2cccs2)C(=O)N1Cc1ccc(F)cc1 (stereo unspecified)	?	13%	14%	?	-17	26%
COc1ccc(S(=O)(=O)N2CCCCC2c2cc(C(=O)Nc3ccc(F)c(Cl)c3)no2)cc1 (stereo unspecified)	16µM*	?	?	16µM*	-17	-16%
CS(=O)(=O)Nc1ccc(-c2cccc3nccn23)cc1	3%	-1%	9%	0%	19	-26%
CSCC1OC(n2cnc3c(N)ncnc32)C(O)C1O (stereo unspecified)	nt	nt	nt	nt	nt	13%
CC(C)CCN1CCC(Cc2ccccc2)(NC(=O)c2ccccc2)C1=O (stereo unspecified)	?	14%	5%	?	-25	?
OC(CC#CCN1CCN(CC#CCC(O)(c2ccccc2)c2ccccc2)CC1)(c1ccccc1)c1ccccc1	nt	nt	nt	nt	nt	11µM*
Cc1ccc2c(c1)S/C(=C/c1ccc[n+](CCO)c1)N2C	0.65µM*	?	-17%	1.2µM*	-26	?
Cc1ccc(NC(=O)CCc2ccco2)c(Br)c1	nt	nt	nt	nt	nt	-20%
O=C(Nc1ccccc1N1CCCCC1)c1cccc(OC(F)F)c1	?	-7%	-2%	?	3	-1%
COc1cc(NC2=CC(=O)CC(C)(C)C2)cc(OC)c1	?	8%[9.24 µM]	5%	-7%	15	18%
COc1ccc(C(CNC(=O)c2cc3ccccc3cc2O)N2CCOCC2)cc1 (stereo unspecified)	?	-12%	-22%	?	-7	-9%
CC(C)(C)c1nnc2sc(SCC(=O)c3cccs3)nn2c1=O	?	-22%	-20%	26µM*	-19	?
Cc1ccc(C)c(N2CCN(CCCNC(=O)c3cnn(-c4ccccc4Cl)c3C3CCN(C(=O)OC(C)(C)C)CC3)CC2)c1	4.6µM*	nt	nt	4.6µM*	nt	?
COCCNC(=O)[C@@H]1C[C@H](Oc2ccccc2)CN1C(=O)Nc1ccc(C)c(C)c1	nt	nt	nt	nt	nt	36%
CCCN1CCC(=O)N(CCC#N)CC1	-20%	nt	nt	-4%	nt	nt
Cc1ccc(S(=O)(=O)N2[C@H](CC(=O)OCc3ccccc3)OC[C@@H]2C(C)C)cc1	21µM*	-16%	-21%	23µM*	-22	3%
COC(=O)c1cc(Br)cc(Br)c1O	nt	nt	nt	nt	nt	-12%
CC(C)N1C(=O)C2(CCCC2)C1C(=O)N(C)CCc1ccccn1 (stereo unspecified)	nt	nt	nt	nt	nt	9%
CCOc1cccc(C2C(C#N)=C(N)OC(C(C)(C)C)=C2C#N)c1OCC (stereo unspecified)	nt	nt	nt	nt	nt	-14%
COc1ccc(C(=O)N2CCC3(C2)NC(=O)c2ccccc2O3)cc1 (stereo unspecified)	nt	nt	nt	nt	nt	1%
COc1ccc(-c2csc(C(C)(O)c3cccc(F)c3)n2)cc1OC (stereo unspecified)	23µM*	-19%	-7%	15µM*	-9	?
COc1ccc(N2C(=O)CC(Sc3nc4ccccc4s3)C2=O)cc1OC (stereo unspecified)	4.6µM*	1%	-6%	2.9µM*	47	-2%
